Compounds with a hit are over-represented: about 7.9% of the library has one in this group of screens.
SW480 rereplic: A quantitative high throughput screen for small molecules that induce DNA re-replication in SW480 colon adenocarcinoma cells; SW480 DNA re-replication, Hoechst DNA content imaging, 48 h; Potency, µM (highest dose often 46.1 µM), for the others: at the top dose re-replication activation, usual class: activators; 340,000 tested, 1.8% active; AID 624297, 2012; further: % of control where 0% means no effect; nearly all actives have a fitted effect of over 55% in size
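Per well, 250 cells were exposed to pinned compound for 48 hr. Nuclear DNA was visualised with Hoechst (40 min, 37 C) and total object intensity recorded by fluorescence scanning.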
MCF10A rereplic: A quantitative high throughput screen for small molecules that induce DNA re-replication in MCF 10a normal breast cells. MCF 10A DNA re-replication, Hoechst nuclear intensity, 48 h. Potency, µM (titrated, usually from 46.1 µM), for the others: top-dose activity, positive = re-replication, hits mostly activators. 350,000 tested, 2.9% active. AID 624296, 2012; further: % of control where 0% means no effect; nearly all actives have a fitted effect of over 50% in size
KB-3-1 tox: qHTS assay for MDR1-selective chemotherapeutics: Primary screen using the parental adenocarcinoma cell KB-3-1. KB-3-1 viability, CellTiter-Glo ATP luminescence, 72 h. Potency, µM (top dose mostly 46.1 µM), most hits filed as cytotoxic. 400,000 tested, 1.4% active; further: on the % scale 0 is the no-effect control and ±100 the full control effect; nearly all actives have a fitted effect of over 60% in size
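KB-3-1 parental drug-naive adenocarcinoma cells in DMEM/10% FBS, incubated 72 h at 37 C with pin-transferred compounds across a concentration series. Viability by CellTiter-Glo luminescence; concentration-response curves fitted after normalization.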
HT1080NT lethal: qHTS for induction of synthetic lethality in tumor cells producing 2HG: qHTS for the HT-1080-NT fibrosarcoma cell line; Potency, µM (top dose mostly 46.1 µM), inactives show top-dose activity, negative = less viability, hits mostly cytotoxic; 360,000 tested, 1.6% active; HT-1080-NT fibrosarcoma viability, CellTiter-Glo ATP luminescence, 48 h;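 further: NT is the 2HG producing partner of a matched IDH1 knockdown line; 0% = DMSO-treated cells and -100% = media-only wells without cells; nearly all actives have a fitted effect of over 55% in size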
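Luminescent CellTiter-Glo readout after 48 hours of compound exposure at 37 degrees C defined viability of HT-1080-NT cells. Activity was normalized to DMSO wells and cell-free media wells; concentration-response curves were fitted and assigned curve classes.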
HT1080 IDH1KD tx: qHTS for induction of synthetic lethality in tumor cells producing 2HG: qHTS for the HT-1080-IDH1KD cell line | HT-1080 IDH1 knockdown viability, ATP luminescence, 48 h | Potency, µM (doses to about 46.1 µM), for inactives: top-dose activity, negative = toxicity, usual class: cytotoxic | 360,000 tested, 2% active | AID 686971, 2013;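 further: 0% = DMSO wells and -100% = cell-free medium wells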
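Knockdown cells (IDH1KD HT-1080) received compounds 2 h after plating at 750 cells/well and were kept 48 h at 37 °C in 5% FBS RPMI. A CellTiter-Glo luminescence read gave % activity for curve fitting.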
KB-V1 MDR tox: qHTS assay for MDR1-selective chemotherapeutics: Primary screen using the drug-selected MDR subline cells KB-V1; 400,000 tested, 3.4% active; KB-V1 MDR cells viability, CellTiter-Glo, 72 h; Potency, µM (highest dose often 46.1 µM), most hits filed as cytotoxic; further: on the % scale 0 is the no-effect control and ±100 the full control effect; nearly all actives have a fitted effect of over 60% in size
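Compound-treated KB-V1 multidrug-resistant cells, 72 h, 37 degrees C; viability by CellTiter-Glo. Fitted qHTS curves give the values.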
Numbers without * were called inactive; i = inactive; ? = inconclusive; nt = no result given. The call rests on the fitted dose curve; in most records, active means well fitted curve in the direction sought with a large enough effect; inconclusive means small, poorly fitted or top-dose-only effect, or another doubt; inactive means no such curve, though single readings can be large; an effect the other way counts as inactive or inconclusive. Potency means the concentration at half of the fitted maximal effect.

SMILES | SW480 rereplic | MCF10A rereplic | KB-3-1 tox | HT1080NT lethal | HT1080 IDH1KD tx | KB-V1 MDR tox
O=C(O)c1cccc(NS(=O)(=O)c2ccc3c(c2)C(=O)c2ccccc2C3=O)c1 | -4% | 8% | i | 1% | 6% | i
CCCOc1ccc2oc(=O)c3c(c2c1)CCCN3C(=O)CN1CCN(c2ncccn2)CC1 | 4% | 5% | i | 13% | 18% | i
Cc1ccc(C2=NN3C(C2)c2ccccc2OC32C(=O)Nc3ccccc32)cc1 (stereo not given) | 6% | ? | i | ? | ? | i
CCc1ccc(NC(=S)Nc2cccc3cnccc23)cc1 | 6% | 2% | ? | -5% | -3% | 21µM*
CN(C)c1ccc(Sc2ccc3nc(N)nc(N)c3c2)cc1 | nt | nt | 8.2µM* | 2.3µM* | 1.6µM* | 8.2µM*
CCOC(=O)Cc1c(C)nc2c(-c3ccc(Cl)cc3)c(C(F)(F)F)nn2c1C | nt | nt | i | nt | nt | i
CCOc1ccc(Cc2c(C)[nH]c3ccc(C(=O)O)cc3c2=S)cc1 | -4% | -5% | i | 9% | 9% | i
COc1ccc(CCNC(=O)C2CCN(Cc3nc(-c4ccccc4C)oc3C)CC2)cc1OC | 2% | 22% | ? | ? | ? | 7.3µM*
O=C(Cc1ccc(OCCCCc2ccccc2)cc1)NO | nt | nt | i | nt | nt | i
COc1cc2c(cc1OC)C(c1ccc(Cl)cc1)=NCC2 | 11% | 5% | i | 8% | -11% | i
COc1ccccc1NC(=O)c1c(Nc2ccccc2F)sc(C(=O)Nc2cccc(Cl)c2)c1N | -1% | ? | i | 15µM* | ? | i
COc1ccc(C(C)(NC(C)=O)c2nc(-c3ccncc3)cs2)cc1 (stereo not given) | nt | nt | i | 7% | 22% | i
CC1(C(=O)NS(=O)(=O)c2ccccc2Cl)CCN1C(=O)C1(c2ccccc2)CC1 (stereo not given) | nt | nt | i | 22% | 12% | i
CC1CCN(c2nc(/C=C/c3ccccc3)nc3ccccc23)CC1 | 1% | 21µM* | i | ? | ? | ?
Cc1ccc(S(=O)(=O)NCCC(=O)NC2CCCCCC2)cc1 | 15% | -8% | i | 1% | -5% | i
CCn1c(=O)c2cc(C(=O)N3CCN(c4cccc(Cl)c4)CC3)sc2c2ccccc21 | nt | nt | i | nt | nt | i
CC1(C(=O)O)CCN1C(=O)c1cccc(OC(F)(F)F)c1 (stereo not given) | nt | nt | i | 19% | 13% | i
CCNC(=O)c1cc2c(c(-c3cccc(-c4cccnc4)c3)n1)[C@H](CCO)N(S(C)(=O)=O)C2 | nt | nt | 2.9µM* | ? | 2.3µM* | ?
Cc1ccc2cc(CN(CCCN3CCOCC3)C(c3nnnn3Cc3ccco3)C(C)C)c(=O)[nH]c2c1C (stereo not given) | 21µM* | ? | i | 0% | ? | i
CCC1CC(=O)CCN1S(=O)(=O)c1ccc(C)cc1 (stereo not given) | -1% | 1% | i | 3% | 6% | i
CCOc1ccc(CN(C)C(=O)c2ccc(NC(=O)CC3SC(N4CCCC4)=NC3=O)cc2)cc1 (stereo not given) | -2% | -29% | i | -3% | 0% | i
COc1cccc(C(c2c(N)[nH]c(=S)[nH]c2=O)c2c(N)[nH]c(=S)[nH]c2=O)c1 | 5.2µM* | -9% | i | 14% | 17% | i
Cn1c(C=O)c(C#Cc2ccccc2)c2ccccc21 | ? | 8.2µM* | ? | 5% | -26% | i
Cc1cccc(NC(=O)c2ccc(NCC3CCCO3)c([N+](=O)[O-])c2)c1 (stereo not given) | -59% | -5% | i | 18% | 16% | 4.1µM*
CN1CCN(c2ncnc3c2c(-c2ccccc2)cn3-c2ccc(F)cc2)CC1 | ? | ? | i | 23µM* | 23µM* | i
SMILES | SW480 rereplic | MCF10A rereplic | KB-3-1 tox | HT1080NT lethal | HT1080 IDH1KD tx | KB-V1 MDR tox
N#Cc1cc2c(nc1SCC(=O)Nc1nccs1)CCCCC2 | 13% | 3.7µM* | i | ? | ? | i
COC(=O)c1ccccc1COc1cccn2c(N(C)CC3CC3)c(C)nc12 | nt | nt | ? | ? | ? | 15µM*
COc1ccc(CNC(=O)C2CC(c3cccc([N+](=O)[O-])c3)=NO2)cc1 (stereo not given) | 0% | 9.2µM* | i | 1% | 1% | i
COc1ccc(-c2nc3ccc(C)cn3c2Cc2ccccc2)cc1OC | nt | nt | i | ? | ? | i
Cc1[nH]c2ccccc2c1/C=C/c1nc2ccccc2c(=O)[nH]1 | 16µM* | 23µM* | ? | ? | 16µM* | ?
O=C(CC(SCc1ccco1)c1ccc(O)cc1)c1cccs1 (stereo not given) | -3% | ? | 21µM* | -12% | -4% | i
Cc1ccc(S(=O)(=O)NC(=O)C2(C)CCN2C(=O)Cc2ccc(C(C)(C)C)cc2)cc1 (stereo not given) | nt | nt | i | 27% | 25% | i
CSCCC(NC(=O)COc1ccccc1)C(=O)NC1CCC(C)CC1 (stereo not given) | -2% | 14% | i | 5% | -2% | 8.2µM*
C[C@H](NC(=O)c1nc[nH]c1C(=O)NC(c1ccccc1)c1ccccc1)C(=O)OC(C)(C)C | -14% | 23% | ? | ? | ? | 8.2µM*
COc1ccccc1OCCCCN1CCCCC1 | 2% | 0% | i | 1% | 2% | i
COc1cccc(-c2nnc(NC(=O)c3ccc(Cl)s3)o2)c1 | 25% | 6.5µM* | ? | 2% | -25% | i
Cc1onc(-c2c(F)cccc2Cl)c1C(=O)c1ccccc1 | 19% | -4% | i | 2% | 9% | i
CC(=O)c1ccc(N2CCN(S(=O)(=O)c3ccc(-c4cnc(C5CC5)o4)cc3)CC2)cc1 | 0% | 23% | i | 15µM* | 21µM* | ?
CC1(C)Cc2c(c(N3CCCC3)nc3sc4c(N5CCNCC5)ncnc4c23)CO1 | -1% | 6% | i | 12% | 7% | i

Bioassay records from PubChem BioAssay.
